The values below come from PubChem BioAssay (NCI).

Values joined by “and” are separate entries in the source; they are usually repeats but may differ in a detail not shown here. Equal entries are not always repeated. This is part of a sample that, as a whole, favours compounds with a hit. Of some 83,000 tested, about 20% had one in any assay.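 Interpretation: 100, growth as untreated; towards 0, rising growth inhibition; 0, no net growth; 0 to -100, cell death. Compounds scoring below 10 were considered active.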 A number with no mark means an inactive call. Active and inactive are the calls of the source.

This test relates to MDA-MB-468 breast. As to the kind of experiment: NCI-60 one-dose screen, 48 h (100 = growth as untreated, 0 = no growth, -100 = all killed). The note with it: 10 µM unless noted.
On to `CCCCCc1ccc(S(=O)(=O)Nc2cccc(-c3csc(NC(=O)CNCCN(C)C)n3)c2)cc1`, for which the growth is 82.9%.
For `CN1CCN(c2ccc(Nc3ncc4[nH]c(=O)n(Cc5ccccc5N)c4n3)cc2)CC1`, the growth is 111%.
In the case of `COc1ccc(-n2c(SCc3n[nH]c(=S)o3)nc3ccc(Cl)cc3c2=O)cc1`, the growth was 82.6%.
Turning to `Cc1ccccc1/C=C1\CN(C(=O)OC(C)(C)C)C/C(=C\c2ccccc2C)C1=O`, the growth was 36.7%.
Turning to `CN1CCN(c2ccc3nc(-c4c(N)c5c(F)cccc5[nH]c4=O)[nH]c3c2)CC1`, the growth is 108% and 102%.
Take `CCCCCCCCCCCCCCCCOc1ccc(S(=O)(=O)N(C)C)cc1[N+](=O)[O-]`: the growth was 84.2%.
`CN(C)C(=O)OCc1ccc2c(Cl)cc(Cl)c(O)c2n1`: the growth was 27%.
The figure for `Cc1ccc(NC(=O)CN2CCOCC2)cc1Cl` is 99.1%.
`O=c1oc2ccccc2c(Cl)c1Cl`: the growth is 4.65% (active).
For the molecule `COc1ccc2c(O)cc3c(c2c1)[C@H](CCl)CN3C(=O)c1cc2cc(NC(=O)CCN3CCOCC3)ccc2[se]1`, the growth is -25.3% (active).
In the case of `CNC(=O)c1cc(Oc2ccc3nc(NC(=O)Nc4ccc(F)cc4F)sc3c2)ccn1`, the growth is 51.2%.
Turning to `Cc1ccc2c(c1)=C/C(=C\c1cc(-c3ccccc3)oc1O)C(=O)N=2`, the growth was 109%.
For `OC(CCCCCCCCC(O)CN1CCc2ccccc2C1)CN1CCc2ccccc2C1` (centres undefined), the growth is 127%.
In the case of `CN1CCN(Cc2cc(NC(=O)c3cccc(C#Cc4cccc5[nH]nc(N)c45)c3)cc(C(F)(F)F)c2)CC1`, the growth was 10.8%.
